According to PubChem BioAssay:
A number with no mark means an inactive call.

Test: change in splice reporter luminescence, either direction, cell-based, HEK293, spliceosome inhibition project, primary screen (AID 1101);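 note: HEK293 cells carrying a splicing-competent luciferase reporter gene; test concentration not given here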
Settings: HEK293 splicing luciferase reporter, 24 h, higher = more signal, called active from +8 up or from −8 down
`[N-]=[N+]=NCc1ccccc1[C@@H]1OC(c2ccc(OCCCO)cc2)=N[C@]1(CCS(=O)(=O)c1ccccc1)C(=O)NCc1ccccc1` showed a z-score of -0.392. With `CCOC(=O)[C@H]1C/C=C/C[C@H](C(=O)OCC)C(=O)O[C@H]2[C@@H](OC)O[C@H](CO)[C@@H](OC(=O)Nc3ccc(C#N)cc3)[C@@H]2OC1=O` the z-score was -2.6. Work on `C#CCN(Cc1ccccc1Br)C(/C=C/c1ccccc1)CO` (stereo unspecified) yielded a z-score of -1.03. For `CC(C)[C@@H](CO)NC(=O)[C@H]1[C@@H](c2ccccc2)N(c2ccccc2)O[C@@H]1C`, the z-score was -0.18. With `[N-]=[N+]=Nc1ccccc1C[C@]1(C(=O)NCC(O)CO)N=C(c2ccc(OCCCO)cc2)O[C@H]1c1ccccc1N=[N+]=[N-]` (stereo partly specified) the z-score was -1.19. Work on `C=CC[C@]1(C(=O)NCCCOC)N=C(c2ccc(OCCCO)cc2)O[C@H]1c1ccccc1N=[N+]=[N-]` yielded a z-score of -0.885. With `C=CCOC(=O)[C@H]1[C@@H]2C(=O)O[C@@H](c3ccccc3)[C@@H](c3ccccc3)N2[C@@H](c2ccc(OCCOC(=O)[C@H]3C[C@H]4C(=O)N5CCC[C@H]5C(=O)N4[C@H]3c3ccc(O)cc3)cc2)[C@]12C(=O)Nc1ccccc12` the z-score was 0.994. With `CN(C)CCCCCCNC(=O)[C@@H]1C[C@@H]2C(=O)N[C@@H](CCCCN)C(=O)N2[C@@H]1c1cccc(OCCO)c1` the z-score was -1.56. `COCCOC(=O)N1C(=O)[C@@]2(c3cc(C#Cc4ccc(OC)cc4)ccc31)[C@H](C(N)=O)[C@H]1C(=O)O[C@H](c3ccccc3)[C@H](c3ccccc3)N1[C@@H]2c1ccccc1OCCO` showed a z-score of -0.265. `CCOC(=O)[C@H]1C/C=C/C[C@H](C(=O)OCC)C(=O)O[C@H]2[C@@H](OC)O[C@H](CO)[C@@H](OC(=O)Nc3cccc(F)c3)[C@@H]2OC1=O` showed a z-score of 0.68. `CN1C(=O)C2C=CC(C(O)C3CC=CCC3)N(NC(=O)OC(C)(C)C)C2C1=O` (stereo unspecified) gave a z-score of 1.61. `COc1ccc(CCNC(=O)[C@@]2(Sc3ccc(C)cc3)CC(=O)N(C3CCCCC3)[C@@H]2c2ccc(CO)cc2I)cc1` gave a z-score of 0.451. Work on `COc1ccc(CCNC(=O)[C@@H]2c3ccccc3C(=O)N(C3Cc4ccccc4C3)[C@H]2c2ccc(CO)cc2)cc1` yielded a z-score of 0.54. `CO[C@H]1O[C@H](CO)[C@@H](OC(=O)Nc2ccc(Br)cc2)[C@H](OC(=O)c2cc3ccccc3[nH]2)[C@H]1OC(=O)c1cc2ccccc2[nH]1` showed a z-score of -4.44. For `C=CCOC(=O)[C@H]1[C@@H]2C(=O)O[C@@H](c3ccccc3)[C@@H](c3ccccc3)N2[C@@H](c2ccc(OCCOC(=O)[C@H]3C[C@H]4C(=O)N[C@@H](CC(C)C)C(=O)N4[C@H]3c3ccc(O)cc3)cc2)[C@]12C(=O)Nc1ccc(I)cc12`, the z-score was -0.281. For `O=C(NCC(F)(F)F)[C@@H]1c2ccccc2C(=O)N(C2CCCCC2)[C@H]1c1ccc(CO)cc1`, the z-score was 0.283. Compound `CCCC=C(CCC)[C@@H](NC(=O)Oc1ccc(F)cc1)c1ccc(C(=O)OC)cc1` has a z-score of -1.86. With `COC(=O)c1c(CC[C@@H](CO)NC(=O)N2CCC[C@H]2Cn2cc(-c3ccccn3)nn2)oc(C(C)=O)c1C(=O)OC` the z-score was -1.25. With `CC(C)(C)OC(=O)CC[C@]1(C(=O)O)N=C(c2ccc(OCCCO)cc2)O[C@H]1c1ccccc1N=[N+]=[N-]` the z-score was 0.115. Work on `COC(=O)C(CC#Cc1ccc2c(c1)[C@]1(C(=O)N2)[C@H](C(=O)O)[C@H]2C(=O)O[C@H](c3ccccc3)[C@H](c3ccccc3)N2[C@@H]1c1ccc(O)cc1)C(=O)OC` yielded a z-score of 0.199. Compound `COCCOC(=O)N1C(=O)[C@@]2(c3cc(C#Cc4ccc(OC)cc4)ccc31)[C@H](c1ccc(O)cc1)N1[C@H](c3ccccc3)[C@H](c3ccccc3)OC(=O)[C@H]1[C@@H]2C(=O)NC[C@H](O)c1ccccc1` has a z-score of -1.68. With `CN1C(=O)C2C=CC(C(O)c3cccs3)N(Nc3ccccc3)C2C1=O` (stereo unspecified) the z-score was 1.46. `CC(C)(C)OC(=O)CC[C@@]1(C(=O)NCC(O)CO)N=C(c2ccc(OCCCO)cc2)O[C@@H]1c1ccccc1N=[N+]=[N-]` (stereo partly specified) showed a z-score of -0.764. Work on `C[C@@H]1ON(c2cccc(C(=O)OC(C)(C)C)c2)[C@H](c2ccc(Br)cc2)[C@H]1C(=O)N1C(=O)OC[C@H]1Cc1ccccc1` yielded a z-score of -0.0916. With `COc1ccc(C(=O)Nc2ccc(CN3C(=O)[C@@]4(O[C@@H](CCn5cc([C@H](O)c6ccccc6)nn5)[C@H]([Si](C)(C)c5ccc(OC)cc5)[C@H]4C)c4ccccc43)cc2)cc1` the z-score was -1.06. In the case of `CC(C)c1ccc(NN2C(C(O)c3cc(C(F)(F)F)cc(C(F)(F)F)c3)C=CC3C(=O)N(c4ccccc4)C(=O)C32)cc1` (stereo unspecified), the z-score is reported as -0.753.
